Rows were chosen to be rich in hits. Some 4.6% of all compounds tested hit in one or more screens of this group.
tim10-1 inh: tim10-1 yeast growth inhibition; S. cerevisiae tim10-1 ts strain growth, BacTiter-Glo, 24 h; AID 463190; 330,000 tested, 2.2% active; inhibition, % at 20 µM;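 active = inhibition of at least 40%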;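 note: mutant grown at 25 °C; 0% = DMSO wells with yeast and 100% = wells holding no yeast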
SKKanGAS inh: SKKanGAS growth inhibition | S. pyogenes SKKanGAS, kanamycin growth, BacTiter-Glo, 6 h | inhibition, % at 7.5 µM | AID 1662 | 300,000 tested, 1.3% active;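 active = mean replicate score, as percent of positive control median, at least 50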;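 note: strain carries kanamycin resistance gene driven by streptokinase promoter and grows in 40 µg/ml kanamycin; loss of luminescence reflects streptokinase promoter inhibition or plain growth inhibition; 0% = median of DMSO wells and 100% = positive control at its reference dose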
TIM10 inh: inhibits growth of TIM10 yeast strain. S. cerevisiae TIM10 strain growth, BacTiter-Glo luminescence, 24 h. 330,000 tested, 1.4% active. AID 463195. inhibition, % at 10 µM;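 active = inhibition of 40% or more at the single tested concentration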;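 note: wild-type TIM10 isogenic control strain grown at permissive 25 °C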
tim23-1 inh: inhibits growth of tim23-1 mutant yeast; S. cerevisiae tim23-1 growth, BacTiter-Glo luminescence, 24 h; inhibition, % at 20 µM; 330,000 tested, 1.3% active; AID 463212;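 active = growth inhibition of the mutant yeast at or above 50%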;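 note: temperature-sensitive mutant grown at 25 °C; plate controls were DMSO-treated mutant yeast for no effect and medium wells lacking yeast for full effect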
V-ATPase pHluor: alters yeast V-ATPase proton transport. S. cerevisiae, pHLuorin cytosolic pH fluorescence. response, % at 10 µM. 350,000 tested, 0.37% active; in the data active = response mostly above about 7.3%, no sharp cut-off; inactive = mostly below about 5.4%; note: actives read high
PfHsp90 yeast 2: growth inhibition of yeast expressing Plasmodium Hsp90. 310,000 tested, 0.32% active. inhibition, % at 9.4 µM. S. cerevisiae expressing PfHsp90, BacTiter-Glo ATP, 48 h; yeast lacking PDR1 and PDR3 efflux regulators;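 active = every replicate shows inhibition above about 80%, whatever the replicate mean, limit read from the data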;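 note: 0% = DMSO neutral controls and 100% = 20 µM radicicol positive controls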
tim10-1 confirm: confirmation of tim10-1 mutant yeast growth inhibitors | shares compounds with tim10-1 inh | S. cerevisiae tim10-1 ts strain growth, BacTiter-Glo, 24 h | inhibition, % at 20 µM | 7,400 tested, 56% active | AID 463213;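 active = inhibition of yeast growth at or above a set limit in either of two repeat tests at 20 µM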;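 note: tim10-1 mutant grown at permissive 25 °C to find synthetic lethal compounds; 0% = DMSO yeast wells and 100% = medium wells without yeast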
tim10 confirm: TIM10 yeast growth inhibition, confirmed | inhibition, % at 10 µM | S. cerevisiae tim10 strain growth, BacTiter-Glo luminescence, 24 h | AID 463215 | 4,600 tested, 63% active | shares compounds with TIM10 inh;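 active = inhibition of yeast growth at or above a set limit in either of two replicates at 10 µM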;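 note: this counterscreen used the strain with wild-type TIM10; 0% = yeast with DMSO and 100% = medium wells lacking yeast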
* = called active by the depositor; ? = inconclusive; nt = not tested or not shown; ! = not active in a repeat.

SMILES	tim10-1 inh	SKKanGAS inh	TIM10 inh	tim23-1 inh	V-ATPase pHluor	PfHsp90 yeast 2	tim10-1 confirm	tim10 confirm
COc1ccccc1N1CCN(C(=O)/C=C/c2c(Cl)nc3ccccn23)CC1	59*	69*	42*	44	4	-10	51*	36*
O=C1NC(=O)/C(=C\c2ccccc2OCc2ccccc2)S1	45*	?	43*	46	2	0	33*	29
O=C(CC1S/C(=N/N=C2CCCCCC2)NC1=O)Nc1ccc(Br)cc1F (stereo not drawn)	44*	1	17	35	-3	-8	21	nt
Cc1ccccc1C(=O)O/N=C(\N)c1cccc([N+](=O)[O-])c1	68*	-1	50*	48	0	9	74*	48*
C[C@H](CO)N1C[C@H](C)[C@@H](CN(C)Cc2ccc(Cl)c(Cl)c2)Oc2c(NS(=O)(=O)c3cccs3)cccc2C1=O	1	nt	-2	8	-2	18	nt	nt
COc1cccc(-c2cc(C(=O)N3CCCCC3C)no2)c1 (stereo not drawn)	25	-10	14	23	1	nt	nt	nt
O=C(C1CCN(C2CCN(CC3CC=CCC3)CC2)CC1)N1CCOCC1 (stereo not drawn)	1	-11	-33	5	1	-30	nt	nt
CNC(=S)Nc1ccc(N2CCCC2)c(S(=O)(=O)Nc2ccc(OC)cc2)c1	0	nt	7	2	2	-19	nt	nt
CC1=C(C(=O)O)N2C(=O)C(NC(=O)c3ccccc3Cl)C2SC1 (stereo not drawn)	7	7	-3	5	1	-7	nt	nt
O=C(Nc1nc(-c2cccs2)cs1)c1ccc(S(=O)(=O)N2CCCCC2)cc1	14	23	11	23	2	-18	nt	nt
COc1ccc(/C=C(\C#N)C(=O)Nc2cccnc2)cc1	7	3	14	8	-1	45	nt	nt
c1ccc(Oc2nc(-c3ccccn3)nc3ccccc23)cc1	43*	109*	50*	47	3	nt	23	19
COc1cccc(C(=O)N2CCC(N3CC(C)OC(C)C3)CC2)c1 (stereo not drawn)	-3	-3	-5	18	2	-2	nt	nt
Cc1ccc(SCCC(=O)N/N=C/c2ccccc2O)cc1	43*	34	48*	11	-1	-3	14	44*
CN(C)c1nc(OCCOC(=O)COc2ccc(Cl)cc2Cl)nc(N(C)C)n1	29	-11	14	23	2	20	nt	nt
O=C(Nc1ccc(Cl)c(C(F)(F)F)c1)c1ccco1	46*	nt	51*	44	8	-52	56*	12
FC(F)Sc1ccc(NC(=S)NC2CCCCC2)cc1	65*	12	66*	31	4	nt	67*	62*
COC(=O)c1ccccc1NC(=S)NC(=O)COc1ccccc1Cl	42*	17	42*	34	-4	nt	24	32
O=C(NN1C(=O)/C(=C\c2cccnc2)SC1=S)C(c1ccccc1)c1ccccc1	46*	1	40*	35	-1	-1	39*	-20
Cn1ncc(Cl)c1C(=O)Nc1cc(C(F)(F)F)ccc1F	47*	1	-3	4	1	nt	10	nt
COC(=O)c1cc(NC(=S)Nc2cc(Cl)cc(Cl)c2)cc(C(=O)OC)c1	49*	23	50*	38	-1	-14	33*	24
COc1ccc2c(=O)c(-c3cnn(-c4ccccc4)c3)c(C)oc2c1	48*	-5	70*	46	3	11	29	65*
Cn1c(=O)c2c(nc(N3CCN(c4ccccn4)CC3)n2Cc2ccccc2Cl)n(C)c1=O	43*	-7	51*	24	-4	-25	28	35*
CCOc1cc(-c2noc(N)c2C#N)cc(OCC)c1OCC	68*	-11	67*	48	1	6	61*	58*
Cc1nc2c(c(=O)n1CCC1=CCCCC1)c1nc3ccccc3nc1n2/N=C/c1ccco1	-6	39	10	4	-2	-4	nt	nt
SMILES	tim10-1 inh	SKKanGAS inh	TIM10 inh	tim23-1 inh	V-ATPase pHluor	PfHsp90 yeast 2	tim10-1 confirm	tim10 confirm
Cc1ccc(-n2cnc3cc(NCc4cccs4)ccc32)cc1	56*	43	63*	28	0	-6	57*	64*
N/N=C(/Cc1nc2ccccc2[nH]1)c1ccc([N+](=O)[O-])cc1	42*	12	51*	28	-1	12	50*	58*
Cc1cc(C)c2nc3nc(C)c(C)cc3c(N)c2c1	62*	-17	81*	49	-60	19	71*	81*
CC(C)n1c(-c2ccc(C(C)(C)C)cc2)n[nH]c1=S	43*	7	44*	47	-1	-38	35*	46*
O=C(Cc1cccc(F)c1)N1CCOCC1	nt	nt	nt	nt	0	0	nt	nt
Nc1ncnc2c1ncn2[C@@H]1O[C@H](CNCc2ccccc2OCC(=O)N2CCCCC2)[C@@H](O)[C@H]1O	7	nt	-6	6	-1	7	nt	nt
CCN(CC)CCOc1cc2c(nn1)Oc1ccccc1N2C	11	3	14	25	-1	13	nt	nt
Nc1nc(N)nc(-c2cc(O)ccc2O)n1	8	nt	-1	9	1	-2	nt	nt
CC(C)c1ccc(NC2CCCN(C(=O)c3n[nH]c4c3CCC4)C2)cc1 (stereo not drawn)	33	-1	10	29	4	-14	nt	nt
Cc1cccc(NC(=O)c2ccc(S(=O)(=O)N3CCCCC3)cc2)n1	26	-5	18	13	4	-29	nt	nt
O=C(COC(=O)COc1ccc(Br)cc1)NC1CCCCCC1	7	nt	-5	15	-2	11	nt	nt
O=C(/C=C/c1cccc(Cl)c1)Nn1c(-c2cccs2)nc2ccccc2c1=O	45*	15	43*	36	3	14	36*	25
Cc1ccc2nc(-c3ccccc3)c(CN3CCN(c4ccccc4F)CC3)n2c1	56*	-5	51*	49	-1	-17	42*	37*
Cc1cccc(N2CCN(C(=O)C3CCN(c4ncnc5c4nc4n5CCCCC4)CC3)CC2)c1C	56*	-8	29	39	2	-77	22	nt
Cc1oc(=O)c(NC(=O)c2cccc(Cl)c2)cc1C(=O)c1ccccc1	62*	-5	51*	48	6	nt	62*	43*

Screening data as filed in PubChem BioAssay.
